# Laboratory results published in the supplement of paper PMC6897291.
# Structures can show the parent of a compound that is named as a salt.
# Tested on: RIVA
# Test: growth inhibition by drug plus 177Lu-lilotomab satetraxetan (1 - RLU/untreated control) (fraction); higher = stronger inhibition
# Conditions: 10 nM; time (day): 3; 177Lu-lilotomab satetraxetan 0.5 ug/ml
# Summary of the method: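 Plates pre-printed with the Selleck Cambridge Cancer Compound library at 10/100 nM (RIVA) or 10/1,000 nM (U-2932) received 3,000 cells/well. These cells had been washed after 18 h untreated or with a radiolabelled anti-CD37 antibody conjugate (~600 MBq/mg; 0.5 µg/ml RIVA, 1 µg/ml U-2932). Growth inhibition was obtained from RealTime-Glo luminescence in relation to untreated no-drug wells. Each daily read from day 3, taken after 1 h at 37°C, was converted as 1 − RLU/mean of 48 such wells per plate.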
row,SMILES,growth inhibition by drug plus 177Lu-lilotomab satetraxetan
1,COc1ccc(S(=O)(=O)Nc2cccnc2Nc2ccc(O)cc2)cc1,0.454
2,C[C@]12CCC(=O)C=C1CC[C@@H]1[C@@H]2[C@@H](O)C[C@@]2(C)[C@H]1CC[C@]2(O)C(=O)CO [Hydrocortisone (Cortisol)],0.519
3,COc1cc(OC2CCN(C)CC2)ccc1Nc1ncc2c(n1)n(C1CCCC1)c(=O)n2C,0.539
4,Nc1nc(F)nc2c1ncn2[C@@H]1O[C@H](CO)[C@@H](O)[C@@H]1O [Fludarabine (Fludara)],0.546
5,Nc1nc(Nc2ccc(S(N)(=O)=O)cc2)nn1C(=O)c1c(F)cccc1F,0.373
6,Nc1ncn([C@@H]2O[C@H](CO)[C@@H](O)[C@H]2O)c(=O)n1 [Azacitidine (Vidaza)],0.407
7,COc1cc2nccc(Oc3ccc(NC(=O)NC4CC4)c(Cl)c3)c2cc1C(N)=O [E7080 (Lenvatinib)],0.331
8,Nc1ccn([C@@H]2O[C@H](CO)[C@@H](O)[C@@H]2O)c(=O)n1 [Cytarabine],0.51
9,Nc1cccc2c1C(=O)N(C1CCC(=O)NC1=O)C2=O (stereo not drawn) [Pomalidomide],0.434
10,CN(C)c1nc(N(C)C)nc(N(C)C)n1 [Altretamine (Hexalen)],0.349
11,Cc1[nH]c(/C=C2\C(=O)Nc3ccc(S(=O)(=O)N(C)c4cccc(Cl)c4)cc32)c(C)c1C(=O)N1CCN(C)CC1,0.489
12,O=C(O[C@@H]1Cc2c(O)cc(O)cc2O[C@@H]1c1cc(O)c(O)c(O)c1)c1cc(O)c(O)c(O)c1 [(-)-Epigallocatechin gallate],0.452
13,CCc1c2c(nc3ccc(OC(=O)N4CCC(N5CCCCC5)CC4)cc13)-c1cc3c(c(=O)n1C2)COC(=O)[C@]3(O)CC [Irinotecan HCl Trihydrate (Campto)],0.219
14,S=C(NCc1ccc2c(c1)OCO2)N1CCN(c2ncnc3c2oc2ccccc23)CC1 [Amuvatinib (MP-470)],0.627
15,COc1ccc2c3n(c(=NC(=O)c4cccnc4)nc2c1OC)CCN3,0.429
16,C#Cc1cccc(Nc2ncnc3cc(OCCOC)c(OCCOC)cc23)c1 [Erlotinib HCl],0.595
17,Cc1ccc(-c2cc(C(F)(F)F)nn2-c2ccc(S(N)(=O)=O)cc2)cc1 [Celecoxib],0.337
18,N#CC[C@H](C1CCCC1)n1cc(-c2ncnc3[nH]ccc23)cn1,0.32
19,CCc1cncnc1N1CCN(Cc2nc3ccc(C(F)(F)F)cc3[nH]2)CC1,0.505

row,SMILES,growth inhibition by drug plus 177Lu-lilotomab satetraxetan
1,CCN(CC)C(=S)SSC(=S)N(CC)CC [Disulfiram (Antabuse)],0.402
2,CC(C)[C@H](C(=O)Nc1ccc(C(=O)NO)cc1)c1ccccc1,0.524
3,CC(=O)O[C@]1(C(C)=O)CC[C@H]2[C@@H]3C=C(C)C4=CC(=O)CC[C@]4(C)[C@H]3CC[C@@]21C [Megestrol Acetate],0.408
4,COc1cc2ncnc(Nc3cccc(Br)c3)c2cc1OC,0.308
5,N#Cc1ccc(C(c2ccc(C#N)cc2)n2cncn2)cc1 [Letrozole],0.418
6,CC(=O)c1c(C)c2cnc(Nc3ccc(N4CCNCC4)cn3)nc2n(C2CCCC2)c1=O,0.392
7,COc1cccc2c1C(=O)c1c(O)c3c(c(O)c1C2=O)C[C@@](O)(C(=O)CO)C[C@@H]3O[C@H]1C[C@H](N)[C@H](O)[C@H](C)O1 [Doxorubicin (Adriamycin)],0.831
8,CC(C)(C)c1[nH]cnc1/C=c1\[nH]c(=O)/c(=C/c2ccccc2)[nH]c1=O [NPI-2358 (Plinabulin)],0.505
9,COc1cc(Nc2ncc3c(n2)-c2ccc(Cl)cc2C(c2c(F)cccc2OC)=NC3)ccc1C(=O)O [MLN8237 (Alisertib)],0.398
10,O=c1[nH]cc(F)c(=O)[nH]1 [Adrucil (Fluorouracil)],0.421
11,CC(C)c1ccc(Cn2ccc3c4c(N)nc(NC5CC5)nc4ccc32)cc1,0.658
12,CC/C(=C(\c1ccccc1)c1ccc(OCCN(C)C)cc1)c1ccccc1 [Tamoxifen Citrate (Nolvadex)],0.602
13,Cn1cc(C2=C(c3ccc(Cl)cc3Cl)C(=O)NC2=O)c2ccccc21,0.449
14,c1ccc(-c2nn3c(c2-c2ccnc4cc(OCCN5CCOCC5)ccc24)CCC3)nc1,0.46
15,O=C(NCCS(=O)(=O)c1ccc(C(F)(F)F)cn1)c1ccc(Cl)cc1,0.548
16,Cc1ccc(S(=O)(=O)C=CC#N)cc1,0.414
17,CCC1=C[C@@H]2CN(C1)Cc1c([nH]c3ccccc13)[C@@](C(=O)OC)(c1cc3c(cc1OC)N(C)[C@H]1[C@@](O)(C(=O)OC)[C@H](OC(C)=O)[C@]4(CC)C=CCN5CC[C@]31[C@@H]54)C2 [Vinorelbine (Navelbine)],0.928
18,Cc1cc(Nc2cc(N3CCN(C)CC3)nc(/C=C/c3ccccc3)n2)n[nH]1,0.336
19,CN(N=O)C(=O)N[C@@H](C=O)[C@@H](O)[C@H](O)[C@H](O)CO [Streptozotocin (Zanosar)],0.377
